Data reported in the supplement of paper PMC6953052.
± gives the standard deviation of the averaged measurements. Over roughly 1,700 compounds, “fraction of GFP-LC3-positive cells (≥5 vesicles/cell)” has its median near 0.058; the highest 2% begin near 0.59. What follows is part of a selection rich in the highest values, with near analogues and random picks from the rest.

test system: CbCln3 +/+ GFP-LC3 cerebellar neuronal cells; assay: fraction of GFP-LC3-positive cells (≥5 vesicles/cell); higher = more autophagosome accumulation
Outline: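 Compound (~50 nL in DMSO) was pin-transferred in duplicate onto wild-type or mutant CbCln3 cerebellar cells stably expressing GFP-LC3, seeded at 2 × 10^3/well in 384-well plates, for 24 h at 33 °C. After fixation in 3.2% PFA, three fields per well were imaged at 10×. The value reported is the duplicate average of the fraction of cells meeting a vesicle-count threshold, with CellProfiler counting GFP-LC3 vesicles per cell and out-of-focus images excluded. Cells met the threshold at 5 or more vesicles.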

SMILES	fraction of GFP-LC3-positive cells
CCOC(=O)C1=C(C)NC(=S)NC1c1cccc(O)c1 (stereo not drawn) [Monastrol]	0.199
CNC1(C)C2CCC(C2)C1(C)C.Cl (stereo not drawn) [Mecamylamine hydrochloride]	0.093
CN(Cc1cnc2nc(N)nc(N)c2n1)c1ccc(C(=O)NC(CCC(=O)O)C(=O)O)cc1 (racemic) [Amethopterin (R,S)]	0.0411
CC(=O)Oc1ccc(C(c2ccc(OC(C)=O)cc2)c2ccccn2)cc1 [Bisacodyl]	0.0605
CC/C=C\C/C=C\C/C=C\C/C=C\CCCCC(=O)O [6(Z), 9(Z), 12(Z), 15(Z)-Octadecatetraenoic acid]	0.0591
CC(C(=O)O)c1ccc(-c2ccccc2)c(F)c1 (stereo not drawn) [Flurbiprofen]	0.0432
Cl.O=C1CC2(CCCC2)CC(=O)N1CCCCN1CCN(c2ncccn2)CC1 [Buspirone hydrochloride]	0.0334
CC(C)[N+]1(C)[C@@H]2CC[C@@H]1CC(OC(=O)C(CO)c1ccccc1)C2.[Br-] (stereo partly drawn) [Ipratropium bromide]	0.0779
CC[C@]12CCCN3CCc4c(n(c5ccccc45)[C@](O)(C(=O)OC)C1)[C@@H]32 [Epivincamine]	0.0608
CC(=O)N(CC(O)CN(C(C)=O)c1c(I)c(C(=O)NCC(O)CO)c(I)c(C(=O)NCC(O)CO)c1I)c1c(I)c(C(=O)NCC(O)CO)c(I)c(C(=O)NCC(O)CO)c1I (stereo not drawn) [Iodixanol]	0.0455
COc1ccc2cc(C(C)C(=O)O)ccc2c1 (stereo not drawn) [Naproxen]	0.053
CC(C)(C)C(=O)OCOC(=O)[C@@H]1N2C(=O)[C@@H](/N=C/N3CCCCCC3)[C@H]2SC1(C)C.Cl [Pivmecillinam hydrochloride]	0.0551
C[N+]1(C)CCC(OC(=O)C(O)(c2ccccc2)C2CCCC2)C1.[Br-] (stereo not drawn) [Glycopyrrolate]	0.0526
CCCCC/C=C\C\C=C/C=C/C=C/[C@@H](O)[C@@H](O)CCCC(=O)O	0.0542
O=C(O)c1cccnc1 [Niacin]	0.0475
CC/C=C\C/C=C\C/C=C\C/C=C\C/C=C\C/C=C\CCC(=O)O [Docosahexaenoic acid (22:6 n-3)]	0.0751
CC/C=C\C/C=C\C/C=C\C/C=C\C/C=C\C/C=C\CCC(=O)O [Docosahexaenoic acid (22:6 N-3)]	0.0787
CC/C=C\C/C=C\C/C=C\C/C=C\C/C=C\C/C=C\CCC(=O)O	0.0655
C[C@@H]1C[C@H]2[C@@H]3CCC4=CC(=O)C=C[C@]4(C)[C@@]3(F)[C@@H](O)C[C@]2(C)[C@@]1(O)C(=O)CO [dexamethasone]	0.0637
CCCCCCCC(=O)OC[C@H](CO)OC(=O)CCCCCCC [1,2-Dioctanoyl-SN-glycerol]	0.058
CCCCCCCC(=O)OC[C@H](CO)OC(=O)CCCCCCC	0.0799
O=c1[nH]c(=O)n([C@H]2C[C@H](O)[C@@H](CO)O2)cc1I [Idoxuridine]	0.122
CC(C)(C)NC[C@H](O)COc1nsnc1N1CCOCC1.O=C(O)/C=C\C(=O)O [Timolol maleate salt]	0.0791
CSc1ccc2c(c1)N(CCC1CCCCN1C)c1ccccc1S2.Cl (stereo not drawn) [Thioridazine hydrochloride]	0.103

SMILES	fraction of GFP-LC3-positive cells
O=C(CCCN1CCC(O)(c2ccc(Br)cc2)CC1)c1ccc(F)cc1 [Bromperidol]	0.0553
CC(C)COCC(CN(Cc1ccccc1)c1ccccc1)N1CCCC1.Cl (stereo not drawn) [Bepridil hydrochloride]	0.0674
CC(C)COCC(CN(Cc1ccccc1)c1ccccc1)N1CCCC1 (stereo not drawn)	0.773
Cl.c1ccc(CN(CC2=NCCN2)c2ccccc2)cc1 [Antazoline hydrochloride]	0.048
NC[C@H]1O[C@H](OC2[C@@H](N)C[C@@H](N)[C@H](O)[C@H]2O[C@@H]2O[C@H](CO)[C@@H](O)[C@H]2O)[C@H](N)[C@@H](O)[C@@H]1O.O=S(=O)(O)O (stereo partly drawn) [Ribostamycin sulfate salt]	0.0446
CC(C[N+](C)(C)C)OC(N)=O.[Cl-] (stereo not drawn) [Bethanechol chloride]	0.0276
COc1cc(OC)c(C(=O)CCCN2CCCC2)c(OC)c1.Cl [Buflomedil hydrochloride]	0.0492
Nc1ccc(S(=O)(=O)Nc2ccnn2-c2ccccc2)cc1 [Sulfaphenazole]	0.0807
Cl.NCc1ccc(S(N)(=O)=O)cc1 [Mafenide hydrochloride]	0.087
CCCCOc1cc(C(=O)OCCN(CC)CC)ccc1N.Cl [Benoxinate hydrochloride]	0.0443
C[N+](C)(C)CCCCCC[N+](C)(C)C.O.O.[Br-].[Br-] [Hexamethonium dibromide dihydrate]	0.0307
O=S(=O)(NCCNC/C=C/c1ccc(Br)cc1)c1cccc2cnccc12	0.0303 ± 0.022
CS(=O)(=O)Nc1ccc([N+](=O)[O-])cc1Oc1ccccc1 [Nimesulide]	0.0281
Cn1c([N+](=O)[O-])cnc1COC(N)=O [Ronidazole]	0.116
NC(=O)c1ccc(-c2nc(-c3ccc4c(c3)OCO4)c(-c3ccccn3)[nH]2)cc1	0.0591
CCCCC/C=C\C/C=C\CCCCCCCC(N)=O	0.0698
CCCCC/C=C\C/C=C\CCCCCCCC(N)=O [Linoleamide]	0.0419
C=C(C)[C@@H]1CC[C@]2(C(=O)O)CC[C@]3(C)[C@H](CC[C@@H]4[C@@]5(C)CC[C@H](O)C(C)(C)[C@@H]5CC[C@]43C)[C@@H]12 [Betulinic acid]	0.0607
CCCCC/C=C\C/C=C\C/C=C\C=C\[C@@H](O)CCCC(=O)O	0.0555 ± 0.014
Oc1cc2c(cc1O)CN(C(=S)NCCc1ccc(Cl)cc1)CCC2 [capsazepine]	0.197
O=C(Nc1ccccc1)c1cc([N+](=O)[O-])ccc1Cl	0.0781
CCC(=O)[C@@]1(C)[C@H](C)C[C@H]2[C@@H]3CCC4=CC(=O)C=C[C@]4(C)[C@H]3[C@@H](O)C[C@@]21C [Rimexolone]	0.0676
CCCCNc1cc(C(=O)O)cc(S(N)(=O)=O)c1Oc1ccccc1 [Bumetanide]	0.0472
C[C@@H](O)[C@H]1C(=O)N2C(C(=O)O)=C(SCCNC=N)C[C@H]12 [Imipenem]	0.032
